# Pf growth 48h = P. falciparum growth inhibition at 48 hours (one generation) | Potency, µM (series often up to 28.7 µM), usual class: inhibitors | 5.9% of 310,000 active | P. falciparum luciferase growth in erythrocytes, 48 h
#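 Compounds are pin-transferred into medium, infected erythrocytes (2% hematocrit, 0.1% parasitemia final) are added, and plates sit one parasite generation at 37 C in 5% CO2. Detection reagent is then added and luminescence measured.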
# LmPK inh = blocks Leishmania mexicana pyruvate kinase activity; Q27686; purified LmPK, Kinase-Glo ATP luminescence, 1 h; Potency, µM (top dose mostly 57.5 µM), actives largely listed as inhibitors; 0.37% of 290,000 active
# Target sequence (Q27686 whole entry, looked up): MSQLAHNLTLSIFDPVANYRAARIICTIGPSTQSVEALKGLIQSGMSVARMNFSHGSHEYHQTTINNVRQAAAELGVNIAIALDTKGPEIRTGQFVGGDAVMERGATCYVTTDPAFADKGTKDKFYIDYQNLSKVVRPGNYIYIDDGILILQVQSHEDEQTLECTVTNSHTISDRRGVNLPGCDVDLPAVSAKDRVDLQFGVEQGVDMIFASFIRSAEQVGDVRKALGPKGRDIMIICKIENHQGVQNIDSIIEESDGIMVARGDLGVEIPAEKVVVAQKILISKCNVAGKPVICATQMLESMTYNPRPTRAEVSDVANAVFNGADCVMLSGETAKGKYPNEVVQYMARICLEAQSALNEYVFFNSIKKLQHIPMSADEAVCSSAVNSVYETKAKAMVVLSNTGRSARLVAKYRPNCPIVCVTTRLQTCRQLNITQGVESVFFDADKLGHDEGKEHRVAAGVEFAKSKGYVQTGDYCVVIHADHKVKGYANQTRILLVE
#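 Screened at intermediate enzyme activity to detect both inhibitors and activators: LmPK at 0.1 nM, with a 0.5 nM enzyme column as activation reference. PEP 0.5 mM, ADP 0.1 mM; ATP detected by luminescence after 1 h.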
# CHX counter = affects cycloheximide protein synthesis inhibition readout, counter-screen | 12% of 300,000 active | max response, % | cell reporter, cycloheximide protein synthesis inhibition counterscreen; in the data active = max response mostly above about 13%, no sharp cut-off; inactive = mostly below about 14%; also: read at 38.3 µM for the half of the compounds with a filed dose
# Pf growth 96h = inhibits malaria parasite growth, 96 h | P. falciparum luciferase reporter growth, 96 h | Potency, µM (top dose mostly 28.7 µM), hits mostly inhibitors | 6.9% of 320,000 active
#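 Parasite growth measured via integrated firefly luciferase reporter in P. falciparum. Infected erythrocytes at 2% hematocrit, 0.05% parasitemia final were treated 96 hours at 37 C under 5% CO2, and luminescence was read.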
# Shiga inhibitor = Shiga toxin inhibition | 9.2% of 290,000 active | inhibition, % at 38.7 µM | Vero cells, Shiga toxin protein synthesis inhibition reporter; in the data active = inhibition mostly above about 28%, no sharp cut-off; inactive = mostly below about 43%
# A number is an active result; i = inactive; ? = inconclusive; nt = no result shown; + = active, no number; ! = not confirmed by another sample; [ ] = remark or other dose. Hits are enriched below; roughly 22% of the tested compounds scored in any of these assays. Unless noted, calls follow the shape of the dose curve; as a rule, active = well fitted inhibition curve with a large enough effect; inconclusive = small, poorly fitted or top-dose-only effect, or another doubt; inactive = no such curve, though single readings can be large or run the other way.
SMILES,Pf growth 48h,LmPK inh,CHX counter,Pf growth 96h,Shiga inhibitor
Cc1nc2ccc([N+](=O)[O-])cc2nc1C,i,i,i,i,i
CCOC(=O)c1csc(NC(=O)c2cc3ccccc3o2)n1,i,i,55.2,i,74.8
Cc1ccc(NC(=S)NCc2cccs2)cc1,nt,i,31.3,i,i
COc1cccc(C(=O)OCCN2C(=O)c3ccccc3C2=O)c1OC,nt,i,i,i,i
COC(=O)c1cccc(-n2sc3ccccc3c2=O)c1,?,nt,nt,i,nt
O=C1C=C(c2ccccc2)C[C@H](c2cccs2)[C@H]1n1cnc([N+](=O)[O-])c1,13µM,i,i,?,i
Cc1ccc(-n2ncc3c2CCCC3NC(=O)c2csnn2)cc1C (configuration not stated),?,i,19,?,60
Cc1ccccc1-c1nnc(NC(=O)c2cc3ccccc3oc2=O)s1,i,i,i,i,i
O=C(Nc1ccc(Cl)cn1)Nc1ccccc1Cl,i,i,i,i,i
COc1ccnc(Oc2ccc3ccccc3c2)c1C#N,i,i,61.5,i,59.7
Cc1cc(-n2cnc(-c3cn[nH]c3C)n2)no1,i,i,i,i,72
Cc1ccc2c(c1)C1CN(C)CCC1N2C(=O)c1ccc(Cl)c(S(=O)(=O)N2CCOCC2)c1 (configuration not stated),?,i,i,?,i
O=C(Cn1c(=O)oc2cc(S(=O)(=O)N3CCCC3)ccc21)N1CCCC1,nt,i,i,i,i
CCCCONc1ncnc2nonc12,i,i,i,i,i
C/C(=N\NC(=O)c1ccc(O)cc1O)c1cccnc1,i,i,40,?,73
Cc1csc(NC(=O)c2cc(C)nc3ccccc23)n1,i,i,i,i,i
COc1ccccc1NC(=O)C1CCN(S(C)(=O)=O)CC1,i,i,i,i,nt
COC(=O)CSC1=C(C#N)C(c2ccc3c(c2)OCO3)C2=C(CCCC2=O)N1 (configuration not stated),i,i,i,?,i
Cc1ccccc1-n1nc2c(c1NC(=O)CC(C)C)CS(=O)C2 (configuration not stated),i,i,i,i,i
CCOC(=O)c1cccc(NC(=O)CCc2ccccc2)c1,i,i,16.0,i[5.75 µM],i
COc1cccc(NC(=S)Nc2ccc(F)cc2)c1,i,i,i,i,i
Cc1ccc2c(c1)[C@@H]1CN(C)CC[C@@H]1N2C(=O)Nc1cccc(C(F)(F)F)c1,nt,i,i,0.83µM,i
c1ccc(Nc2nc(N3CCOCC3)nc(N3CCOCC3)n2)cc1,?,i,i,i,i
O=C(Cn1cc(C(=O)c2ccccc2)c2ccccc21)NCc1ccco1,i,i,78,i,i
O=C(Nc1ccc(Br)cc1)c1ccc(-n2cnnn2)cc1,i,i,i,i,i
SMILES,Pf growth 48h,LmPK inh,CHX counter,Pf growth 96h,Shiga inhibitor
Cc1nc(NC(=O)c2cc3ccccc3o2)sc1C,i,i,37.3,?,i
CCN(C(=O)Cn1c(=O)oc2cc(S(=O)(=O)N3CCOCC3)ccc21)c1ccccc1,?,i,i,4.1µM,i
O=C(N/N=C/c1ccccn1)NC12CC3CC(CC(C3)C1)C2,i,i,39,i,70
Cc1ccc(S(=O)(=O)Nc2ncccn2)cc1,i,i,i,i,i
O=C1c2ccccc2C(=O)N1CCOc1cccc(Br)c1,i,i,28.1,i,51.7
OCCN1CCN(CC/C=C2/c3ccccc3Sc3ccc(Cl)cc32)CC1,10.4µM,nt,nt,9.28µM,nt
Cc1ccc(OCC(=O)OCCN2C(=O)c3ccccc3C2=O)cc1C,i,i,i,1.85µM,i
Cc1ccc2c(c1)C1CN(C)CCC1N2C(=O)Nc1cccc(C(F)(F)F)c1 (configuration not stated),9.3µM,i,i,nt,i
COc1ccc(C(=O)OC(C(=O)c2ccc(C)cc2)c2ccccc2)cc1 (configuration not stated),?,i,i,i,i
CCOC(=O)c1sc(NC(=O)CC2OC(=O)c3ccccc32)nc1C (configuration not stated),i,nt,nt,i,nt
C[N+](C)(C)CCN1C(=O)CSC1=O,i,i,i,i,i
COC(=O)c1cn(CC(=O)NCc2ccco2)c2ccccc12,i,i,15,nt,50
CC1(C)CC(=O)C=C(NCCN2CCN(C(=S)NC3CCCCC3)CC2)C1,i,i,i,i,i
Cc1ccc(NC(=O)Nc2ccc(Cl)cn2)cc1,i,i,39.4,i,43.9
CCC(=O)Nc1ccc(C(=O)OCc2ccccc2)cc1,i,i,39.0,i,77.4
CCN(CC)S(=O)(=O)c1ccc2c(c1)nc(CCC(=O)Nc1ccccc1Cc1ccccc1)n2CC,12µM,i,i,nt,i
CCOC(=O)c1ccc(NC(=O)N2CCN(c3cccc(OC)c3)CC2)cc1,?,i,i,i,i
COc1ccc(OCCN2C(=O)c3cccc(N)c3C2=O)cc1,i,i,31.6,i,73.9
CC(C)c1cccc(C(C)C)c1NC(=O)CN(C)C1CCS(=O)(=O)C1 (configuration not stated),i,nt,nt,i,nt
NNC(=O)CNC(=O)CNS(=O)(=O)c1ccccc1,i,i,i,i,i
CCCn1c(N)c(N(CCOC)C(=O)c2cccc(S(=O)(=O)N3CCCc4ccccc43)c2)c(=O)[nH]c1=O,?,nt,nt,i,nt
Cn1sc(NC(=O)c2ccc(Cl)cc2)nc1=O,i,i,13.6,i,i
O=C(Cn1c(=O)oc2cc(S(=O)(=O)N3CCCC3)ccc21)Nc1cccc(C(F)(F)F)c1,i,i,i,12µM,i
